Test results from ChEMBL document CHEMBL1157539, “Thousands of chemical starting points for antimalarial lead identification” (Nature, 2010).

Experiments:
Format in all cases: functional
Plasmodium falciparum [1] = test: GSK_TCMDC: Inhibition of Plasmodium falciparum 3D7 in whole red blood cells, using parasite LDH activity as an index of growth. Test compounds present at 2uM
Plasmodium falciparum [2] = test: GSK_TCMDC: Inhibition of Plasmodium falciparum Dd2 in whole red blood cells, using parasite LDH activity as an index of growth. Test compounds present at 2uM
HepG2 = test: GSK_TCMDC: Percent inhibition of human HepG2 cell line. Test compounds present at 10uM.

Structure (SMILES) | Inhibition (Plasmodium falciparum [1]) | Inhibition (Plasmodium falciparum [2]) | Inhibition (HepG2)
COc1cc2ncnc(Nc3ccc(Br)c(Cl)c3)c2cc1OC.Cl | 100% | 15% | 22%
O=C(Nc1ccc2c(c1)CCC2)N[C@H]1CCN(Cc2ccc(OCCCN3CCCCC3)cc2)C1 | 96% | 0% | 9%
CCN(CC)Cc1ccc2c(=O)cc(CCc3cccc(F)c3F)n(CC(=O)N(Cc3ccc(-c4ccc(C(F)(F)F)cc4)cc3)C(C)C)c2c1.O=C(O)C(O)C(O)C(=O)O | 100% | 63% | 82%
CN1CCN(CCCN(Cc2cccc(-c3ccc(CNC4CCCC4)cc3)c2)C(=O)/C=C/c2ccccc2)CC1.O=C(O)C(F)(F)F | 98% | 96% | 62%
Cc1[nH]c(C)c(-c2ccc(Oc3ccc(Cl)cc3)cc2)c(=O)c1Br | 97% | 96% | 12%
O=S(=O)(Nc1cccc(CCN2CCC(N3CCCCC3)CC2)c1)c1cccc2ccccc12 | 99% | 63% | 23%
CCCCCCNc1c2ccccc2nc2ccccc12.Cl | 97% | 32% | 24%
CC(C)(C(=O)NCCC1CCN(CCCCCNC(=O)/C=C/c2ccc(Cl)c(Cl)c2)CC1)c1ccc(Cl)cc1 | 89% | 33% | 92%
COc1cccc(NC(=O)[C@H](C(C)C)n2c(=O)[nH]c3ccccc3c2=O)c1 | 100% | 100% | 0%
CC(=O)c1ccc(-c2ccc(C(=O)NCCCCN3CCC(c4ccc5c(c4O)CCCC5)CC3)cc2)cc1 | 100% | 83% | 87%
